Source: PubChem BioAssay AID1159580 (chemical genetic matrix, 2015)
About 2,000 (36%) of roughly 5,500 compounds were called active. About 18% were inconclusive and are not listed. This is one part of the list. A number with no mark means an inactive call. No stated cut-off is given here; in the data, active means normalized growth mostly below about 0.91 (no sharp cut-off); inconclusive means no clear call, values can overlap the other calls; inactive means mostly above about 0.92.

Assay: chemical genetic growth profiling, strain panel (AID 1159580);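 further: tested at 20 µM; growth read once vehicle control cultures reached saturation at 30 °C; 1 = growth at the plate median or of vehicle wells; lower values mean less growth of the strain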
Conditions: S. cerevisiae deletion strains, growth OD

**Q.** What does the source list for CNC(=O)[C@H]1O[C@@H](n2cnc3c(N)ncnc32)C(O)[C@H]1O (some centres undefined)?
**A.** normalized growth (locus YAL013W, strain DEP1, active compounds read low): 0.987; normalized growth (locus YAL040C, strain CLN3, active compounds read low): 0.989; normalized growth (locus YDR363W, strain ESC2, active compounds read low): 1.07; normalized growth (locus YER002W, strain NOP16, active compounds read low): 0.973; normalized growth (locus YGR078C, strain PAC10, active compounds read low): 1; normalized growth (locus YMR263W, strain SAP30, active compounds read low): 0.985; normalized growth (locus YNL128W, strain TEP1, active compounds read low): 0.983; normalized growth (locus YNL175C, strain NOP13, active compounds read low): 0.984; normalized growth (locus YNL197C, strain WHI3, active compounds read low): 0.997; normalized growth (locus YNL224C, strain SQS1, active compounds read low): 0.996; normalized growth (locus YNL322C, strain KRE1, active compounds read low): 1.02; normalized growth (locus YOR083W, strain WHI5 (second series), active compounds read low): 1.02; normalized growth (locus YPL241C, strain CIN2, active compounds read low): 0.976

**Q.** Which results are given for CSC1=NNC(c2nn(C)cc2Cl)S1 (centres undefined)?
**A.** normalized growth (locus YAR019C, strain CDC15, active compounds read low): 0.366 (active); normalized growth (locus YBL105C, strain PKC1, active compounds read low): 0.509 (active); normalized growth (locus YBR135W, strain CKS1, active compounds read low): 0.582 (active); normalized growth (locus YBR136W, strain MEC1, active compounds read low): 0.565 (active); normalized growth (locus YBR160W, strain CDC28, active compounds read low): 0.644 (active); normalized growth (locus YDL017W, strain CDC7, active compounds read low): 0.586 (active); normalized growth (locus YDL028C, strain MPS1, active compounds read low): 0.551 (active); normalized growth (locus YDL101C, strain DUN1, active compounds read low): 0.206 (active); normalized growth (locus YDL108W, strain KIN28, active compounds read low): 0.653 (active); normalized growth (locus YDL132W, strain cdc53, active compounds read low): 0.472 (active); normalized growth (locus YDL214C, strain PRR2, active compounds read low): 0.145 (active); normalized growth (locus YDR052C, strain DBF4, active compounds read low): 0.874 (active); normalized growth (locus YDR054C, strain cdc34, active compounds read low): 0.318 (active); normalized growth (locus YDR226W, strain ADK1, active compounds read low): 0.511 (active); normalized growth (locus YDR477W, strain SNF1, active compounds read low): 0.134 (active); normalized growth (locus YER123W, strain YCK3, active compounds read low): 0.126 (active); normalized growth (locus YER133W, strain GLC7, active compounds read low): 0.138 (active); normalized growth (locus YFL009W, strain cdc4, active compounds read low): 0.282 (active); normalized growth (locus YFL029C, strain CAK1, active compounds read low): 0.374 (active); normalized growth (locus YFR003C, strain YPI1, active compounds read low): 0.594 (active); normalized growth (locus YFR019W, strain FAB1, active compounds read low): 0.148 (active); normalized growth (locus YFR028C, strain CDC14, active compounds read low): 0.444 (active); normalized growth (locus YGR040W, strain KSS1, active compounds read low): 0.13 (active); normalized growth (locus YGR052W, strain FMP48, active compounds read low): 0.131 (active); normalized growth (locus YGR092W, strain DBF2, active compounds read low): 0.117 (active); normalized growth (locus YHR030C, strain SLT2, active compounds read low): 0.178 (active); normalized growth (locus YHR079C, strain IRE1, active compounds read low): 0.214 (active); normalized growth (locus YHR082C, strain KSP1, active compounds read low): 0.236 (active); normalized growth (locus YHR205W, strain SCH9, active compounds read low): 0.0971 (active); normalized growth (locus YIL147C, strain SLN1, active compounds read low): 0.502 (active); normalized growth (locus YJL095W, strain BCK1, active compounds read low): 0.134 (active); normalized growth (locus YJL128C, strain PBS2, active compounds read low): 0.31 (active); normalized growth (locus YJL157C, strain FAR1, active compounds read low): 0.159 (active); normalized growth (locus YJR016C, strain ILV3, active compounds read low): 0.337 (active); normalized growth (locus YJR066W, strain TOR1 (second series), active compounds read low): 0.171 (active); normalized growth (locus YJR066W, strain TOR1, active compounds read low): 0.17 (active); normalized growth (locus YKL048C, strain ELM1, active compounds read low): 0.158 (active); normalized growth (locus YKL067W, strain YNK1, active compounds read low): 0.176 (active); normalized growth (locus YKL101W, strain HSL1, active compounds read low): 0.142 (active); normalized growth (locus YKL193C, strain SDS22, active compounds read low): 0.425 (active); normalized growth (locus YKL203C, strain TOR2, active compounds read low): 0.136 (active); normalized growth (locus YLR113W, strain HOG1, active compounds read low): 0.157 (active); normalized growth (locus YLR133W, strain CKI1, active compounds read low): 0.137 (active); normalized growth (locus YLR403W, strain SFP1, active compounds read low): 0.0487 (active); normalized growth (locus YML070W, strain DAK1, active compounds read low): 0.147 (active); normalized growth (locus YMR001C, strain CDC5, active compounds read low): 0.479 (active); normalized growth (locus YMR205C, strain PFK2 (second series), active compounds read low): 0.143 (active); normalized growth (locus YMR277W, strain FCP1, active compounds read low): 0.292 (active); normalized growth (locus YNL006W, strain LST8, active compounds read low): 0.372 (active); normalized growth (locus YNL020C, strain ARK1, active compounds read low): 0.126 (active); normalized growth (locus YNL161W, strain CBK1, active compounds read low): 0.393 (active); normalized growth (locus YNL183C, strain NPR1, active compounds read low): 0.112 (active); normalized growth (locus YNL207W, strain RIO2, active compounds read low): 0.448 (active); normalized growth (locus YNL222W, strain SSU72, active compounds read low): 0.455 (active); normalized growth (locus YNL307C, strain MCK1 (second series), active compounds read low): 0.122 (active); normalized growth (locus YOL078W, strain AVO1, active compounds read low): 0.415 (active); normalized growth (locus YOL136C, strain PFK27, active compounds read low): 0.116 (active); normalized growth (locus YOR061W, strain CKA2, active compounds read low): 0.118 (active); normalized growth (locus YOR119C, strain RIO1, active compounds read low): 0.156 (active); normalized growth (locus YOR231W, strain MKK1, active compounds read low): 0.222 (active); normalized growth (locus YOR329C, strain SCD5, active compounds read low): 0.487 (active); normalized growth (locus YPL031C, strain PHO85, active compounds read low): 0.128 (active); normalized growth (locus YPL153C, strain RAD53, active compounds read low): 0.121 (active); normalized growth (locus YPL204W, strain HRR25, active compounds read low): 0.16 (active); normalized growth (locus YPL209C, strain IPL1, active compounds read low): 0.595 (active); normalized growth (locus YPL256C, strain CLN2, active compounds read low): 0.177 (active); normalized growth (locus YPR025C, strain CCL1, active compounds read low): 0.511 (active); normalized growth (locus YPR106W, strain ISR1, active compounds read low): 0.395 (active); normalized growth (locus YPR111W, strain DBF20, active compounds read low): 0.525 (active); normalized growth (strain NNK1, active compounds read low): 0.199 (active); normalized growth (strain TSCII, active compounds read low): 0.337 (active)
